Experimental findings from PubChem BioAssay (NCATS) are described below.

Results filed as inconclusive are left out. Values without a mark were called inactive. Calls of active or inactive are those of the source. Calls come from the whole dose curve; as a rule, active = well fitted cell-killing curve with a large enough effect; inconclusive = small, poorly fitted or top-dose-only effect; inactive = no such curve, though single readings can be large or run the other way.
Potency is the fitted concentration of half-maximal effect.

This assay is described as follows: qHTS of pediatric cancer cell lines to identify multiple opportunities for drug repurposing: Primary screen for SJ-GBM2 cells (AID 1347091). As to conditions: SJ-GBM2 viability, CellTiter-Glo luminescence, 48 h; series mostly up to 46 µM. The source says:
Drug repurposing or repositioning has been offered as a strategy for drug development in oncology programs. This approach has special potential for childhood cancers and other rare or orphan diseases, where the expected return on new drug development has been a disincentive to pharmaceuticals.
In this project we exploit the poly-pharmacology of drugs to discover new indications via phenotypic screening of a panel of 19 well-characterized cell lines derived from solid tumors seen in children and adolescents. The goal is to identify approved drugs with previously unrecognized anticancer properties that has the potential to reveal new mechanisms and biological processes involved in carcinogenesis or drug resistance. We employed a titration-based paradigm (quantitative high-throughput screening or qHTS), where all compounds were tested at multiple concentrations for their effect on cell viability. Concentration-response curves (CRCs) were derived directly from the primary screen, and both potency and efficacy values were used to identify compounds with robust bioactivity profiles. We screened the NIH Chemical Genomics Center (NCGC) Pharmaceutical Collection (NPC) and Mechanism Interrogation Plate (MIPE) small molecule collections of approved and investigational compounds against these cell lines; and measured metabolically active cells after 48 hours of compound treatment as a proxy for cell viability.
Assay Submitter: Nathalia J. Martinez, National Center for Advancing Translational Sciences, National Institutes of Health, Rockville, MD, USA; email: natalia.martinez@nih.gov
[1] Shen, M et al. Quantitative high-throughput phenotypic screening of pediatric cancer cell lines identifies multiple opportunities for drug repurposing. Oncotarget 2017 Dec 19;9(4):4758-4772. PMID 29435139.
The cells were obtained from University of North Carolina (UNC), Pediatric Preclinical Testing Program (PPT), and Coriell Institute (CI).
qHTS cell viability assay:
Cells were assayed in growth media at a density of 500-1,000 cells/well. Five microliters of cells were dispensed into 1,536-well, white, solid-bottom, TC-treated plates (Greiner Bio One) using a multidrop dispenser and incubated at 37 degrees C, 5% CO2, under a humidified atmosphere for 5 hours. Twenty-three nanoliters of compounds and controls (neutral control DMSO or positive control bortezomib at final concentration of 2.3 µM) were subsequently transferred by Kalypsys pintool. For primary screens, the MIPE collection was tested at 11-point dilutions (final concentrations range from 0.78 nM to 46 µM) and the NPC collection at 8-point dilutions (final concentrations range from 0.59 nM to 46 µM). Compounds tested in follow-up screens were assayed at 11-point dilutions. Cells were incubated for 48 hours, followed by addition of 3 uL of CellTiter-Glo (Promega). After a 15 min incubation at room temperature, samples were analyzed for luminescence intensity using a ViewLux High-throughput CCD imager equipped with clear filters.
Consider `N#CNC(=NCCCCCCOc1ccc(Cl)cc1)Nc1ccncc1`, for which the Potency is 0.001 µM (active).
The same measure, in the same setting: then `c1cncc(CN2CCC(n3ncc4c(N5CCOCC5)nc(-c5ccc6[nH]ccc6c5)nc43)CC2)c1`, with 3.32 µM (active).
For the molecule `NC(=NCCCCCCN=C(N)N=C(N)Nc1ccc(Cl)cc1)N=C(N)Nc1ccc(Cl)cc1`, the Potency was 13.2 µM (active).
For `CC(=O)N[C@@H]1[C@H](O[C@@H]2c3ccc(c(Cl)c3)Oc3cc4cc(c3O[C@H]3O[C@H](CO)[C@@H](O)[C@H](O)[C@H]3NC(=O)CCCCCCCC(C)C)Oc3ccc(cc3Cl)C[C@H]3NC(=O)[C@H](N)c5ccc(O)c(c5)Oc5cc(O)cc(c5)[C@H](NC3=O)C(=O)N[C@H]4C(=O)N[C@H]3C(=O)N[C@@H]2C(=O)N[C@@H](C(=O)O)c2cc(O)cc(O[C@H]4O[C@H](CO)[C@@H](O)[C@H](O)[C@H]4O)c2-c2cc3ccc2O)O[C@H](CO)[C@@H](O)[C@@H]1O`, the Potency result is “inactive”.
Regarding `COc1cc2ncnc(Nc3cccc(Br)c3)c2cc1OC`, the Potency was 20.9 µM (active).
Consider `O=C(C=CC=Cc1ccc2c(c1)OCO2)N1CCCCC1`, for which the Potency result is “inactive”.
The same measure, in the same setting: then `CC(C)c1cnn2c(NCc3ccccc3)cc(NCCCCCCN)nc12`, with 16.6 µM (active); and `COc1ccc(C=Cc2cc(OC)c(OC)c(OC)c2)cc1NC(=O)[C@H](N)CO`, with 0.001 µM (active).
On to `Cn1cc(CNCC2CCN(c3ncc(C(=O)NO)cn3)CC2)c2ccccc21`, for which the Potency was 0.0743 µM (active).
The same measure, in the same setting: for `Cn1cc(C2=C(c3c4n(c5ccccc35)CCC(CN)C4)C(=O)NC2=O)c2ccccc21` (stereo not given) the value was 14.8 µM (active); for `Cc1cc(-c2nnc3n2CCCCC3)c(C)n1-c1ccccc1`, “inactive”; for `COc1cc(C(=O)NC2CCN(C)CC2)ccc1Nc1ncc2c(n1)N(C1CCCC1)CCC(=O)N2C(C)C`, 2.35 µM (active).
On the same count and under the same terms, for `N#Cc1cc(NC(=O)Nc2nnc(-c3ccncc3)s2)ccc1-c1cn[nH]c1` the value was “inactive”; for `C[C@H](CCC(=O)O)[C@H]1CCC2C3C[C@H](O)[C@@H]4C[C@H](O)CC[C@]4(C)C3CC[C@@]21C` (stereo not given in full), “inactive”.
As for `C[C@H](NC(=O)C(C#N)=Cc1cccc(Br)n1)c1ccccc1`, the Potency was 2.96 µM (active).
Still for that read-out and setting: then `C[C@]12C=CC(=O)N[C@@H]1CC[C@H]1[C@H]3CC[C@@H](C(=O)Nc4cc(C(F)(F)F)ccc4C(F)(F)F)[C@@]3(C)CC[C@@H]12`, with 14.8 µM (active); and `CN[C@@H]1C[C@H]2O[C@@](C)([C@H]1OC)n1c3ccccc3c3c4c(c5c6ccccc6n2c5c31)C(=O)N[C@H]4O`, with 0.118 µM (active).
On the same count and under the same terms, for `C[C@@H](Oc1ccc2[nH]nc(C=Cc3cnn(CCO)c3)c2c1)c1c(Cl)cncc1Cl` the value was 0.418 µM (active); for `CC(C)N(CC[C@H](c1ccccc1)c1cc(CO)ccc1O)C(C)C`, “inactive”.
Same read-out and setting: then `COc1cccc2c1C(=O)c1c(O)c3c(c(O)c1C2=O)C[C@@](O)(C(C)=O)C[C@H]3O[C@H]1C[C@H](N)[C@H](O)[C@H](C)O1`, with 0.0662 µM (active).
Turning to `CC(C)(O)[C@H]1CC[C@@](C)([C@H]2[C@@H](O)C[C@@]3(C)[C@@H]4C[C@H](O[C@@H]5O[C@H](CO)[C@@H](O)[C@H](O)[C@@H]5O)[C@H]5C(C)(C)[C@@H](O[C@@H]6OC[C@@H](O)[C@H](O)[C@@H]6O)CC[C@@]56C[C@@]46CC[C@]23C)O1`, the Potency entry was “inactive”.
In the case of `CS(=O)(=O)N1CCc2c(-c3cnc(N)nc3)nc(N3CCOCC3)nc21`, the Potency is 0.209 µM (active).
Still for that read-out and setting: for `COc1cc(CCc2cc(NC(=O)c3ccc(N4C[C@@H](C)N[C@@H](C)C4)cc3)n[nH]2)cc(OC)c1` the value was 13.2 µM (active).
With `COc1cc(C(C)C)c(Oc2cnc(NC(CO)CO)nc2N)cc1I`, the Potency entry was “inactive”.
As for `CCc1ccc(C(=O)Nc2cc(CN3CCN(C)CC3)cc(C(F)(F)F)c2)cc1C#Cc1cnc2ccnn2c1`, the Potency is 9.35 µM (active).
On the same count and under the same terms, for `CCc1cnn2c(NCc3ccc[n+]([O-])c3)cc(N3CCCC[C@@H]3CCO)nc12` the value was 0.0235 µM (active).
Turning to `C=CC(=O)Nc1ccc2ncnc(Nc3ccc(OCc4cccc(F)c4)c(Cl)c3)c2c1`, the Potency was 0.0296 µM (active).
Same read-out and setting: for `O=c1ccn([C@@H]2O[C@H](CO)[C@H](O)[C@@H]2F)c(=O)[nH]1` the value was “inactive”; for `COc1cc([C@@H]2c3cc4c(cc3[C@@H](O[C@@H]3O[C@@H]5CO[C@@H](c6cccs6)O[C@@H]5[C@H](O)[C@@H]3O)[C@H]3COC(=O)[C@H]23)OCO4)cc(OC)c1O`, 0.118 µM (active).
For the molecule `CCN1CCN(C(=O)N[C@H](C(=O)N[C@@H]2C(=O)N3C(C(=O)O)=C(CSc4nnnn4C)CS[C@@H]23)c2ccc(O)cc2)C(=O)C1=O`, the activity change, negative = cytotoxic was 24.4% [at 9.22 µM].
As to `O=C(Nc1nnc(-c2ccco2)o1)c1cc(-c2ccccc2)nc2ccccc12`, the Potency was 7.43 µM (active).
The same measure, in the same setting: for `CCN(CC)CCCCNc1ncc2c(n1)N(C)C(=O)N(c1c(Cl)c(OC)cc(OC)c1Cl)C2` the value was 14.8 µM (active).
Still for that read-out and setting: then `C[N+]1(C)[C@@H]2C[C@@H](OC(=O)C(O)(c3cccs3)c3cccs3)C[C@H]1[C@@H]1O[C@@H]12`, with “inactive”; and `CN(CC(=O)N(Cc1ccc(C2CCCCC2)cc1)c1ccc(C(=O)O)c(O)c1)S(=O)(=O)c1c(F)c(F)c(F)c(F)c1F`, with 11.8 µM (active).
As to `C[C@](Cc1c[nH]c2ccccc12)(NC(=O)OC1C2CC3CC(C2)CC1C3)C(=O)NC[C@H](NC(=O)CCC(=O)O)c1ccccc1` (stereo not given in full), the Potency entry is “inactive”.
With `Cc1cnc(NC(=O)Nc2cc(Br)c(C)cc2OC[C@@H]2CNCCO2)cn1`, the Potency was 1.18 µM (active).
In the case of `O=C(O)CCCCCC(=O)NN=C1CCCC1`, the Potency result was “inactive”.
Same read-out and setting: for `CC(C)(O)Cn1c(NC(=O)c2ccc(-c3cn[nH]c3)s2)nc2cc(CN3CCOCC3)ccc21` the value was 0.743 µM (active).
`Cc1ccc2nc(NCCN)c3ncc(C)n3c2c1`: the Potency is 11.8 µM (active).
Still for that read-out and setting: then `CC[C@H](CC[C@@H](C)[C@H]1CC[C@H]2[C@@H]3CC=C4C[C@@H](O)CC[C@]4(C)[C@@H]3CC[C@]12C)C(C)C`, with “inactive”.
